# An excerpt weighted towards active compounds, which were near 9.4% of everything screened.
# NPC1 prom act = qHTS Assay for NPC1 Promoter Activators | Potency, µM (series often up to 9.22 µM), without a hit: top-dose activation, actives largely listed as activators | hit rate 2.4% among 320,000 | Huh7 NPC1 promoter luciferase reporter, 24 h; note: % of control where 0% means no effect; nearly all actives have a fitted effect of over 60% in size
#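 NPC1 promoter–luciferase Huh7 cells; 24 h compound; luminescence.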
# SMN2 splice up = qHTS Assay for Enhancers of SMN2 Splice Variant Expression; hit rate 2.8% among 210,000; HEK293 SMN2-luciferase splicing reporter, luminescence, 30-36 h; Potency, µM (highest dose often 46.1 µM), inactives show at the highest dose activity change, positive = activation, usual class: activators; note: % of control where 0% means no effect; nearly all actives have a fitted effect of over 55% in size
#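 qHTS luciferase splicing reporter: luminescence rises when SMN2 exon 7 is included in transfected HEK293 cells. Compound exposure lasted 30-36 h at 37C, with 4.5 mM final sodium butyrate as control, followed by a ONE-Glo read.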
# Rab9 prom act = qHTS Assay for Rab9 Promoter Activators; hit rate 2.8% among 320,000; Potency, µM (series often up to 9.22 µM), for inactives: at the highest dose activation, negative = inhibition, hits mostly activators; Huh7 Rab9 promoter-luciferase reporter, luminescence, 24 h; note: % of control where 0% means no effect; nearly all actives have a fitted effect of over 60% in size
#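 Cell-based reporter: Huh7 stable for Rab9 promoter-driven luciferase, plated in reduced-serum medium with 10% FBS at 1500 cells/well, compound-treated 24 h at 37 °C, luminescence read after 10 min reagent.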
# ELG1 DNA repair = qHTS screen for small molecules that inhibit ELG1-dependent DNA repair in human embryonic kidney (HEK293T) cells expressing luciferase-tagged ELG1. HEK293T ELG1-luciferase reporter, luminescence, 16 h; DNA damage induced by 5-fluorouridine. hit rate 2.3% among 330,000. Potency, µM (doses to about 46.1 µM), for inactives: top-dose activity change, negative = inhibition, actives largely listed as inhibitors; note: % is set by controls: 0 for no effect and ±100 for the full control effect; nearly all actives have a fitted effect of over 55% in size
#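 Overnight (16 hr) co-exposure of 2,000 cells/well to 5-fluorouridine and compound at 37 °C preceded detection. Luciferase was quantified via ONE-Glo luminescence; loss of signal denotes inhibition.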
# ELG1 genotox = qHTS screen for small molecules that induce genotoxicity in human embryonic kidney (HEK293T) cells expressing luciferase-tagged ELG1; HEK293T ELG1-luciferase reporter, luminescence, 16 h; Potency, µM (series often up to 46 µM), inactives show top-dose activity change, positive = activation, usual class: activators; hit rate 1.3% among 330,000; AID 504466, 2011; note: % of control where 0% means no effect; nearly all actives have a fitted effect of over 60% in size
#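 Cells (2,000/well) expressing the ELG1-luciferase fusion are dosed by pin tool and kept 16 hr at 37 °C, 5% CO2. Signal comes from ONE-Glo luciferase reagent after 30 min at room temperature.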
# FLuc modulator = qHTS profiling assay for firefly luciferase inhibitor/activator using purifed enzyme and Km concentrations of substrates (counterscreen for miR-21 project); Luciferin 4-monooxygenase (Photinus pyralis), P08659; Potency, µM (top dose mostly 57.5 µM), for inactives: at the top dose activity change, negative = inhibition, actives largely listed as inhibitors; hit rate 6.9% among 360,000; AID 588342, 2011; purified FLuc, Km substrates, luminescence inhibition;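 note: plate controls were vehicle for no effect and reference inhibitor for full effect; nearly all actives have a fitted effect of over 55% in size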
# Target sequence (P08659 whole entry, looked up): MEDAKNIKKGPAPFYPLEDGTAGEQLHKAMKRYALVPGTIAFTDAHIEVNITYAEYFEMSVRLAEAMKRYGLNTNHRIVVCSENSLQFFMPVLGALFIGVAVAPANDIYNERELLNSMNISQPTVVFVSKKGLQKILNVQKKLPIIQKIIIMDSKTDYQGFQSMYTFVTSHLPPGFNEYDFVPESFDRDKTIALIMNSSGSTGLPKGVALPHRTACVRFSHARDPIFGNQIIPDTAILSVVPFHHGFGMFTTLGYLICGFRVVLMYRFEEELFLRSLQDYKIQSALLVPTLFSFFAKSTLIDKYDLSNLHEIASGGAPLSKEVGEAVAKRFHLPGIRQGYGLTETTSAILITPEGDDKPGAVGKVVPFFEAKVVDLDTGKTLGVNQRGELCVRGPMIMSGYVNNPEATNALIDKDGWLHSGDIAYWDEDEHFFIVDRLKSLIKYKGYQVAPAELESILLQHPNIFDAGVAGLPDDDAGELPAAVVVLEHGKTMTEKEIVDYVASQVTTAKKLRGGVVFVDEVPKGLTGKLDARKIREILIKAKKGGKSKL
#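 Purified P. pyralis luciferase (10nM final) with 10uM D-luciferin and 10uM ATP (Km levels) in 50mM Tris acetate pH 7.5, 10mM Mg acetate, 0.01% Tween-20, 0.05% BSA; qHTS 6-point titration, ~60 µM downward; luminescence read.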
# An asterisk follows results filed as active; ? = inconclusive; . = no result shown; [ ] = remark or other dose. Calls come from the whole dose curve; as a rule, active = well fitted curve in the direction sought with a large enough effect; inconclusive = small, poorly fitted or top-dose-only effect, or another doubt; inactive = no such curve, though single readings can be large; an effect the other way counts as inactive or inconclusive. Potency is the fitted concentration of half-maximal effect.
SMILES,NPC1 prom act,SMN2 splice up,Rab9 prom act,ELG1 DNA repair,ELG1 genotox,FLuc modulator
Cc1cc(C(=O)CN2C(=O)C(=O)N(Cc3ccccc3)C2=O)c(C)n1Cc1ccc(F)cc1,2%,.,-1%,8%,1%,-5%
O=C(NC(=S)Nc1ccc(Br)cn1)c1cncc(Br)c1,6%,12%,-3%,9%,2%,-5%
O=S(=O)(c1cccc(-c2cn3cc(Cl)ccc3n2)c1)N1CCOCC1,-4%,.,-1%,-4%,-7%,?
Cc1ccc(C)c(C(=O)COC(=O)c2ccccc2N2C(=O)C3C4CCC(C4)C3C2=O)c1 (centres undefined),14%,-7%,6%,-16%,-6%,7.6µM*
CCOC(=O)c1ccc(NC(=O)CC2C(=O)N(c3cccc(C)c3)C(=O)N2CCOC)cc1 (centres undefined),.,11%,.,.,.,-3%
CC1=NN(c2ccc(C(=O)O)cc2)C(=O)/C1=C/c1ccc(-c2ccccc2F)o1,-5%,.,5%,?,11%,4.8µM*
CCOCN(C(=O)Cn1cnc2cc(C)c(C)cc21)c1c(C)cccc1CC,.,-14%,.,.,.,0%
O=C(CCCOc1ccc(Cl)cc1Cl)Nc1ccccn1,2%,9%,-3%,?,?,17µM*
COc1cccc(-n2c(SCC(=O)Nc3nc4ccccc4s3)nc3ccccc3c2=O)c1,5%,.,-2%,?,1%,5%
O=C(NCCc1ccccc1)c1ccc(Cn2c(SCc3ccc(F)cc3)nc3cccnc32)cc1,.,.,.,.,.,4.8µM*
COc1cc(NC(=O)c2ccc(C)cc2)c(OC)cc1NC(=O)CN1CCOCC1,21%,1%,-7%,?,-7%,19µM*
O=C1CCCCC1C(=O)c1cn(-c2ccc(Cl)c(Cl)c2)nn1 (centres undefined),11%,14µM*,24%,?,?,0.85µM*
Cc1ccc(CN2C(=O)SC(Nc3ccc(Cl)cc3)C2=O)cc1 (centres undefined),.,-13%,.,.,.,-7%
CCN(CC)c1ccc(N=Nc2nn(C)c(C)c2[N+](=O)[O-])cc1,0.79µM*,14µM*,1.4µM*,?,5.8µM*,1.7µM*
O=C(CSc1ncc(-c2ccc(Cl)cc2)[nH]1)Nc1ccccc1F,.,-13%,.,.,.,?
O=c1nc2c(-c3cccc(Br)c3)n[nH]n2c2ccccc12,?,.,3.5µM*,?,?,4.8µM*
O=C(CC1CCCC1)NCCS(=O)(=O)N1CCN(c2ccccc2F)CC1,-3%,.,-8%,-21%,1%,1%
O=C(Cc1ccc(-n2c(=O)c3ccccc3n(Cc3ccccc3Cl)c2=O)cc1)NCC1CCCO1 (centres undefined),1%,-2%,2%,9.2µM*,-5%,-7%
O=C(Cc1cccc([N+](=O)[O-])c1)Nc1cccc(C(=O)N2CCCCC2)c1,.,.,.,16µM*,-1%,.
CC(C)CSc1nnc2c3ccccc3n(C)c2n1,18%,.,6%,?,?,11µM*
COc1ccc(NCc2nc3ccccc3n2C)cc1,1.8µM*,.,2.2µM*,?,5.2µM*,11µM*
Nc1ncnc2c1C1(CCCCC1)Cc1ccccc1-2,0%,-33%,-3%,10µM*,-5%,1%
Clc1ccc2nc(N3CCN(c4ccccc4)CC3)sc2c1,1.4µM*,3.2µM*,0.89µM*,?,?,0.6µM*
O=C(Nc1ccccc1N1CCCC1)c1cc(S(=O)(=O)N2CCOCC2)ccc1Cl,-6%,.,-13%,2%,-1%,7%
Cn1c(=O)c2c(nc(NC3CCCCC3)n2CC(=O)C23CC4CC(CC(C4)C2)C3)n(C)c1=O,-4%,13%,0%,7.3µM*,-2%,10%
SMILES,NPC1 prom act,SMN2 splice up,Rab9 prom act,ELG1 DNA repair,ELG1 genotox,FLuc modulator
CN(C)c1ccc(N=Cc2cccn2C)cc1,16%,.,24%,?,15µM*,3.4µM*
COc1ccccc1C(=O)Nc1nnc(-c2ccco2)s1,0%,11µM*,?,?,1.6µM*,2.7µM*
Cc1ccc2nc(Nc3ccc4[nH]c(=O)[nH]c4c3)c(-n3nc(C)cc3C)nc2c1,25%,18µM*,?,?,?,0.85µM*
CC1CCN(C(=O)CSc2nnc(-c3ccccc3Cl)o2)CC1,.,0%,.,.,.,3%
Clc1nc2ccccc2cc1/C=N/Nc1nc2ccccc2[nH]1,3.5µM*,7.9µM*,2.5µM*,?,?,0.19µM*
CC1(C)CC(=O)c2c(O)cc(OCC(=O)N3CCN(c4ccc(F)cc4)CC3)cc2O1,-3%,.,4%,?,-13%,21µM*
c1ccc2sc(Nc3nc4cc5c(cc4s3)OCO5)nc2c1,3.2µM*,3.2µM*,1µM*,?,5.2µM*,2.4µM*
Cc1ccc(NC(=O)N2CCC(C(=O)c3ccc(F)cc3)CC2)cc1,0%,.,0%,-11%,-10%,-16%
Cc1ccc(S(=O)(=O)O[C@@H]2[C@H]([C@@H]3COC(C)(C)O3)O[C@H]3OC(C)(C)O[C@@H]32)cc1,.,2%[9.22 µM],.,.,.,.
Cc1ccccc1NC(=O)CC(=O)Nc1ccccc1C,-1%,.,-11%,-10%,1%,-4%
C=CCn1c(SCC(=O)c2cc(C)n(Cc3cccs3)c2C)nnc1-c1ccncc1,2%,-14%,-1%,16µM*,-6%,19µM*
CCCn1c(SCC(=O)Nc2ccccc2N2CCCCC2)nc2c1c(=O)n(C)c(=O)n2C,0%,-17%,0%,7.3µM*,-9%,0%
O=C(Nc1ccc2ccccc2c1)c1ccc(Cl)cc1,0.5µM*,.,0.32µM*,?,0.92µM*,0.54µM*
COc1ccc(-[n+]2c(C)cc(/C=C3\Sc4ccccc4N3C)cc2C)cc1,-41%,-63%,-48%,18µM*,-16%,19µM*
COc1ccc(OC)c(N)c1,-3%,-7%,18%,-12%,-1%,1%
CCSC1=N/C(=C\c2cccnc2)C(=O)N1c1ccccc1,1%,?,3%,-13%,-3%,-2%
O=C(Nc1ccccc1N1CCCC1)c1ccc([N+](=O)[O-])o1,-4%,.,6%,?,-8%,3%
O=C(Nc1ccccc1Cl)C1CCCN(S(=O)(=O)c2cccc3cccnc23)C1 (centres undefined),-16%,.,1%,-5%,-10%,-1%

# Assay outcomes from PubChem.
